# This is a sample that favours compounds with a hit; in the whole collection about 1.7% have one here.
# GLP1R ag: qHTS of GLP-1 Receptor Agonists | Glucagon-like peptide 1 receptor (Homo sapiens), P43220 | HEK293 GLP-1R CRE-luciferase, luminescence, 4-6 h; cells express a hypersensitive GLP-1R form | Potency, µM (top dose mostly 45.6 µM), for inactives: top-dose activation, most hits filed as activators | actives 0.007% (n = 380,000) | AID 624172, 2012; further: % of control where 0% means no effect
# Target sequence (P43220 whole entry, looked up): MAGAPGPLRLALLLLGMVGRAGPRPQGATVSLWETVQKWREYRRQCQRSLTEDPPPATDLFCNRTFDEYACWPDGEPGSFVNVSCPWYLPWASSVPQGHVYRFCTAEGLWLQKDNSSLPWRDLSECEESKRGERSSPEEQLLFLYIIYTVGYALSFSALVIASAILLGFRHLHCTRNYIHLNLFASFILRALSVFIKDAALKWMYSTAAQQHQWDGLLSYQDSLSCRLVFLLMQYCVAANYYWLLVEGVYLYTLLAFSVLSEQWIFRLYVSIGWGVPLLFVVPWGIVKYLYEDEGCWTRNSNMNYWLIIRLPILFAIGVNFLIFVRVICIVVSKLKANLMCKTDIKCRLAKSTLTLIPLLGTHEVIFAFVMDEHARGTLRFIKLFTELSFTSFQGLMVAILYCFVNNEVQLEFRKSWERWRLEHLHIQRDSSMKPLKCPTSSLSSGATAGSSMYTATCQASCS
# GLP1R cytotox: qHTS of GLP-1 Receptor Inverse Agonists: Cytotox Screen; Potency, µM (doses to about 38.3 µM), without a hit: top-dose activity change, negative = inhibition, actives largely listed as inhibitors; AID 624418, 2012; actives 0.13% (n = 410,000); HEK293 cAMP-luciferase reporter cells, luminescence, 24 h;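 further: loss of luciferase light is scored as toxicity; on the % scale 0 is the no-effect control and ±100 the full control effect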
#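 Compound-treated cells are incubated 24 hr at 37 deg C under 5% CO2 after a 12 hour attachment period, then luciferase detection reagent is added and luminescence is measured following 12 min at room temperature; lowered signal indicates toxicity.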
# GLP-1R inv ag: qHTS of GLP-1 Receptor Inverse Agonists (Inhibition Mode) | Glucagon-like peptide 1 receptor (Homo sapiens), P43220 | HEK293 GLP-1R CRE-luciferase, luminescence, 24 h; GLP-1R form is constitutively active | Potency, µM (doses to about 38.3 µM), for inactives: at the highest dose activity change, negative = inhibition, actives largely listed as inhibitors | actives 1.6% (n = 410,000) | AID 624417, 2012; further: on the % scale 0 is the no-effect control and ±100 the full control effect; nearly all actives have a fitted effect of over 55% in size
#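 Readout was luciferase luminescence, measured 12 min after detection reagent at room temperature. Beforehand, GLP-1R reporter HEK293 cells had sat 12 h, then received compounds for 24 hr at 37 deg C.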
# Active calls of the source: *; i = inactive; ? = inconclusive; . = not tested or not shown; [ ] = dose if it differs, or a comment. The call rests on the fitted dose curve; in most records, active means well fitted curve in the direction sought with a large enough effect; inconclusive means small, poorly fitted or top-dose-only effect, or another doubt; inactive means no such curve, though single readings can be large; an effect the other way counts as inactive or inconclusive. Potency means the concentration at half of the fitted maximal effect.
SMILES,GLP1R ag,GLP1R cytotox,GLP-1R inv ag
COC(=O)C1=C(c2cccc(OCc3ccccc3)c2)C[C@@H]2CC[C@H]1N2C(=O)NCc1ccccc1C(F)(F)F,-4%,12%,4µM*
COc1ccc(-c2coc3c(C(=O)Nc4cc(OC)c(OC)c(OC)c4)cccc23)c(C)c1,-5%,-21%,4.5µM*
c1ccc(C2(N3CCCCC3)CCCCC2)cc1,4%,-1%,6%
COc1ccccc1/C=N/N=C(/N)N[N+](=O)[O-],14%,-12%,6%
CCN(CC)CCOc1ccc(/C(=C(/Cl)c2ccccc2)c2ccccc2)cc1,10%,?,11µM*
CC1CCCN(Cc2nc3c(c(=O)n(C)c(=O)n3C)n2CCCc2ccccc2)C1 (stereo not given),10%,43%,-10%
CCOc1cc(-c2c(C#N)c(=O)[nH]c3c2c(C)nn3-c2ccc(F)cc2)ccc1O,5%,-26%,?
c1ccc2c(c1)[IH]c1ccccc1-2,-11%,?,4.5µM*
COc1cc(C=C2C(=O)NC(=O)NC2=O)ccc1OCc1ccc([N+](=O)[O-])cc1,6%,9%,3%
O=c1nc(/C=C/c2ccc(Cl)cc2Cl)cc(C(F)(F)F)[nH]1,-4%,-7%,4µM*
CC12CCC3c4ccc(OC(=O)N(CCCl)CCCl)cc4CCC3C1CCC2O (stereo not given),-2%,?,10µM*
CCOc1ccc(NC(=O)CN(c2ccc([N+](=O)[O-])cc2)S(=O)(=O)c2ccccc2)cc1,?,?,4µM*
O=C(CCCOc1ccc(Cl)cc1Cl)Nc1cc(S(=O)(=O)N2CCOCC2)ccc1N1CCOCC1,3%,-16%,?
Cc1cccc(NP(=O)(Oc2ccccc2F)Oc2ccccc2F)c1,-17%,?,11µM*
COc1c(C)cc(C(=O)C2CCCN(Cc3cccc(C)n3)C2)cc1C (stereo not given),-5%,-19%,8.9µM*
N#C/C(C(=O)Oc1ccccc1)=C1\C=Cc2ccccc2N1,1%,151%,24%
COc1cccc(/C=N/NC(N)=S)c1OCc1ccccc1Cl,10%,?,11µM*
O=C(Nc1ccn(CCCNCC(c2ccccc2)c2ccccc2)c(=O)n1)OCc1ccccc1,6%,?,?
CC(=O)[O][Hg][c]1ccccc1,-11%,.,.
CNCC(O)c1ccc(OC(=O)C(C)(C)C)c(OC(=O)C(C)(C)C)c1 (stereo not given),?,-9%,61%
ClC(Cl)(Cl)c1nc2ccccc2n2nncc12,31%,?,?
C=CC[C@@H](Cc1ccc(F)cc1)C(=O)OC[C@@H]1CCCN1C(=O)[C@@H](CC=C)CC(=O)N[C@H](CO)Cc1ccccc1,-5%,-2%,?
C[C@]12CCC(=O)C=C1CC[C@@H]1[C@H]3CC[C@](C)(O)[C@@]3(C)CC[C@@H]12,12%[96 µM],.,.
Cc1nc(Nc2ccc(F)cc2)[nH]c(=O)c1CCC(C)C,-13%,?,7.9µM*
CCOC(=O)[C@]12Cc3cc(OC)ccc3[C@H]1N(Cc1ccccc1)C(=O)c1ccccc12,-3%,-11%,?
SMILES,GLP1R ag,GLP1R cytotox,GLP-1R inv ag
COc1ccccc1-c1ncn(Cc2cccc(-c3ccccc3)c2)c1CC(C)C,-3%,?,?
CC1CCC(C(C)C)C(OC(=O)c2ccccc2N)C1 (stereo not given),-1%,.,.
CCOc1ccc(-c2cc(C)[n+](CCc3ccc(OC)c(OC)c3)c(-c3ccc(OCC)cc3)c2)cc1,6%,?,6.3µM*
CC1CN(C(=O)c2ccc(S(=O)(=O)Nc3ccccc3F)cc2)CC(C)O1 (stereo not given),1%,1%,2%
C=CCC1=C(C)C(OC(=O)C2C(C=C(C)C)C2(C)C)CC1=O (stereo not given),0%[96 µM],.,.
COc1cc2c(cc1NC(=O)C(Cl)Cl)-c1ccc(NC(=O)C(Cl)Cl)cc1C2,-5%,?,8%
CC1=C(N2CC2)C(=O)C(CO)=C(N2CC2)C1=O,-37%,0.79µM*,?
CC(C)(Oc1ccc(Cl)cc1)C(=O)OCC(=O)N1CCN(c2ccccc2)CC1,-4%,-12%,?
CCN(CC)C(=O)[C@@H]1C=C2c3cccc4[nH]cc(c34)C[C@H]2N(C)C1,-9%,.,.
COC(=O)C1=C(c2ccc(F)cc2OCc2ccccc2)C[C@@H]2CC[C@H]1N2C(=O)NCCc1ccc(F)cc1,0%,-14%,7.1µM*
O=c1cc(CN2CCN(S(=O)(=O)c3cccc(Cl)c3)CC2)c2ccc(O)cc2o1,13%,381%,?
Cc1c(Cl)cccc1NC(=O)c1oc2ccc(S(=O)(=O)N3CCC4(CC3)OCCO4)cc2c1C,.,-14%,?
COc1ccc(CCNC(=O)/C=C/c2ccc3ccccc3n2)cc1OC,9%,?,-1%
O=C(c1cc(F)ccc1F)C1CCCN(CCCc2ccccc2)C1 (stereo not given),2%,9%,?
COc1cc(C(=O)NCCSc2c(-c3ccccc3)[nH]c3ccccc23)cc(OC)c1OC,.,2%,?
CCN(CC)C(=O)c1ccc(NC(=O)c2cn(-c3ccccc3)nc2-c2ccc(OC)cc2)cc1,9%,3%,4.5µM*
Nc1c(C(=O)NCC2CCCO2)c2nc3ccccc3nc2n1-c1ccccc1 (stereo not given),1%,i,?
Cc1ccc(-n2c(C)cc(/C=N/NC(N)=S)c2C)cc1,-16%,?,?
Cc1ccc(NP(=O)(Oc2ccccc2F)Oc2ccccc2F)cc1C,1%,-28%,?
O=S(=O)(O)C(F)(F)C(F)(F)C(F)(F)C(F)(F)C(F)(F)C(F)(F)C(F)(F)C(F)(F)F,-1%[96 µM],.,.
CCNc1nc(NCC)nc(N/N=C(\C)c2ccc(OC)cc2)n1,2%,?,?
S=C=Nc1cccc(C2(N3CCCCC3)CCCCC2)c1,20%,?,8.9µM*
COc1cccc(C(=O)C2CCCN(Cc3cccc(C)n3)C2)c1 (stereo not given),4%,?,?
Cc1ccc(-n2nc3c(=O)n(CC(=O)NCC(C)c4ccccc4)nc(C)c3c2C)cc1 (stereo not given),.,4%,?
CCOc1ccc(CSC(=N)N)cc1[N+](=O)[O-],-3%,?,-4%
C=CCc1ccccc1OCCn1c(C2CC(=O)N(Cc3ccc(F)cc3)C2)nc2ccccc21 (stereo not given),.,-18%,?
CCOC(=O)N1CCC(NC(=O)c2ccc3c(c2)N(Cc2cccc(C)c2)C(=O)c2ccccc2S3(=O)=O)CC1,-4%,-16%,?

# Bioassay records from PubChem BioAssay.
